Among all 400,000 compounds or so, about 2,100 (0.53%) were called active. Not shown: some 14% with an inconclusive outcome. No rule for the calls is given here. For the sample, actives were picked, then their nearest neighbours and some compounds at random.

This experiment deals with Ataxin-2 (Homo sapiens) (UniProt Q99700). Put plainly: qHTS for Inhibitors of ATXN expression. The class given is functional.
Chain of Ataxin-2 (Homo sapiens) (Q99700 whole entry): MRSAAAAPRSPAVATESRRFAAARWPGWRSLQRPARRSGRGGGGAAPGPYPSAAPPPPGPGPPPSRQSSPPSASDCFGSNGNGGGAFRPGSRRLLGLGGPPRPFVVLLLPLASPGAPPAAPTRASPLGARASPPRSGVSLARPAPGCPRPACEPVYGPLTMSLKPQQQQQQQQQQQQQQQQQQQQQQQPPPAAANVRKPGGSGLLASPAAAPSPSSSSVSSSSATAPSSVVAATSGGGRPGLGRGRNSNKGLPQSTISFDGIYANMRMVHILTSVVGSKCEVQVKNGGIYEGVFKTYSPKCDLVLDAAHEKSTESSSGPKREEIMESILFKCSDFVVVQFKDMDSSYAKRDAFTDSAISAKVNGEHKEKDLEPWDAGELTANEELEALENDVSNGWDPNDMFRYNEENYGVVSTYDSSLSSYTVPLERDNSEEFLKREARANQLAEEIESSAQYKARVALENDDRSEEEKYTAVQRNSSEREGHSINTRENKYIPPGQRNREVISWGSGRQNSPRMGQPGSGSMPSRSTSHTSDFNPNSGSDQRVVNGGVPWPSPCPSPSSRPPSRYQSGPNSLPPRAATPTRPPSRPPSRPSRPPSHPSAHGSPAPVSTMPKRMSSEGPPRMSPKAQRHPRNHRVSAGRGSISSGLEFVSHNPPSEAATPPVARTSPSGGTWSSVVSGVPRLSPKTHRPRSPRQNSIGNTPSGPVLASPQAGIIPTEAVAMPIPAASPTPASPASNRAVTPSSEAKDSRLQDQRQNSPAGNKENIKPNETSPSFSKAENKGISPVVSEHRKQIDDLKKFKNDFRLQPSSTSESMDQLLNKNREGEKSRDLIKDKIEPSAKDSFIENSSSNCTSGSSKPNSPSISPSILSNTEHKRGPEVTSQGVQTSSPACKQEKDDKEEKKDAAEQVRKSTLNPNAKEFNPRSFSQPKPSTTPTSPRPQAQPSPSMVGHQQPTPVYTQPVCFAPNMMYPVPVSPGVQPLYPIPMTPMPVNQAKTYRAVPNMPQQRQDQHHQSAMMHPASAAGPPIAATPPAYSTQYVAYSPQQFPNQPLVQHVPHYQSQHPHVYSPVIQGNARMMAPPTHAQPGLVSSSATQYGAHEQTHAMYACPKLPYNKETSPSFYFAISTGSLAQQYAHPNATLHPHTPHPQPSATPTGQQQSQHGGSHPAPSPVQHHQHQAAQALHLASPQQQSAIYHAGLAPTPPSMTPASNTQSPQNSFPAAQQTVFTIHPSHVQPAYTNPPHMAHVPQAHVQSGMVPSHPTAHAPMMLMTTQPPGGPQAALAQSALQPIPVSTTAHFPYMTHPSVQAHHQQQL
Turning to `COc1cccc(-c2ccc3c(N)c(C(=O)Nc4ccc(Cl)cc4F)sc3n2)c1`, the Potency result was “inactive”.

Take `CC1(C)CC(=O)c2cnc(N3CCc4ccccc43)nc2C1`: the Potency result was “inactive”. For the compound `CCOC(=O)C1CCN(C(=O)Nc2ccc3nc(-c4ccco4)c(-c4ccco4)nc3c2)CC1`, the Potency result is “inactive”. Under `COc1ccc2cc3cc(C(=O)Nc4ccc5c(c4)OCO5)oc3nc2c1` stands 22.4 µM (active); under `CN1/C(=C/C=C/c2n(C)c3cc([N+](=O)[O-])c([N+](=O)[O-])cc3[n+]2C)C(C)(C)c2ccccc21`, 7.94 µM (active); under `CCCc1nc2ccc(C(=O)OC)cn2c1Cc1ccccc1C(F)(F)F`, 39.8 µM (active).

Consider `O=C(CCC1CCCCC1)Nc1nncs1`, for which the Potency entry was “inactive”. With `CC(C)N1C/C(=C/c2ccsc2)C(=O)/C(=C/c2ccsc2)C1`, the Potency is 39.8 µM (active). Under `CN(C)S(=O)(=O)c1ccc(-c2csc(N/N=C/c3ccc(O)cc3)n2)cc1` stands 20 µM (active); under `COc1ccc(N2C3=C(C(=O)CC(C)(C)C3)C(c3ccccc3OC)C3=C2CC(C)(C)CC3=O)cc1`, “inactive”. As for `COc1ccc2nc(-c3ccco3)c(-c3ccco3)nc2c1`, the Potency result is “inactive”. For `CCN(C(=O)C(C)N1C(=O)/C(=C/c2ccco2)SC1=S)C1CCS(=O)(=O)C1` (stereo unspecified), the Potency is 28.2 µM (active).

On to `Cc1ccc2nc3c(cc(C(=O)NCCc4ccccc4)c(=N)n3CC3CCCO3)c(=O)n2c1` (stereo unspecified), for which the Potency result is “inactive”.

For `COc1cccc(-c2csc(/C(C#N)=C/Nc3cc4oc5ccccc5c4cc3OC)n2)c1`, the Potency result is “inactive”.

On to `COc1ccccc1NS(=O)(=O)c1cccc(NC(=O)Nc2cccc(Cl)c2)c1`, for which the Potency was 44.7 µM (active). In the case of `Cc1ccc(CNS(=O)(=O)c2ccc3c(c2)CCN3C(=O)CCCC(=O)O)cc1` it was “inactive”; in that of `N#CC12COC3(CCCCC3C1(C#N)C#N)OC2=N` (stereo unspecified), “inactive”; in that of `Cc1ccc(S(=O)(=O)/N=c2\ccc(Cl)cn2C(F)F)cc1`, “inactive”. As for `C=CCNCCCCOc1cccc(Br)c1`, the Potency entry is “inactive”.

As for `Nc1cccc2c1C(=O)N(Cc1cccc(Cl)c1)C2=O`, the Potency result is “inactive”. For the compound `OC(c1ccccc1)(c1nc(-c2cc(F)cc(F)c2)cs1)C(F)(F)F` (stereo unspecified), the Potency was 35.5 µM (active). In the case of `O=C1C=CC(=O)N1c1ccc2c(c1)C(NC(=O)C(F)(F)F)c1ccccc1-2` (stereo unspecified) it was 25.1 µM (active). Under `NC(=O)C1(N2CCCCC2)CCN(C(=O)c2cc(COc3c(F)cccc3F)on2)CC1` stands “inactive”; under `CC1=C(C(=O)Nc2ccccn2)C(c2cn(C)nc2C)C2=C(O)CCCC2=N1` (stereo unspecified), “inactive”; under `C=CCSc1nc2c(N)ncnc2n1C1OC(CO)C(O)C1O` (stereo unspecified), “inactive”. In the case of `COc1ccc(C(=O)Nc2nc3n(n2)C(c2ccccc2)C=C(c2ccccc2)N3)cc1` (stereo unspecified) it was “inactive”. `COC(=O)c1ccc2nc(C3CCCCC3)c(CC(C)(C)C)n2c1`: the Potency was 39.8 µM (active).

As for `O=C(CN(Cc1ccccc1)C(=O)c1csnn1)NCCc1ccccc1`, the Potency result is “inactive”. In the case of `Cc1ccc(-n2c(Cl)c(Cl)nc(Cl)c2=O)cc1` it was 4.74 µM (active). Regarding `N#C/C(=C(/O)COC(=O)CCCNC(=O)c1ccc(Cl)cc1)c1nc2ccccc2[nH]1`, the Potency is 25.1 µM (active). For `Fc1cccc(Cc2c(-c3ccco3)nc3ccc(Cl)cn23)c1`, the Potency was 39.8 µM (active). Take `CCN(C(=O)COC(=O)C1CCC(C(C)(C)C)CC1)c1c(N)n(Cc2ccccc2)c(=O)[nH]c1=O` (stereo unspecified): the Potency was 22.4 µM (active).

`COc1ccc(NC(=O)N(C)C[C@H]2Oc3c(NC(=O)c4nc5ccccc5s4)cccc3C(=O)N([C@@H](C)CO)C[C@H]2C)cc1`: the Potency is 39.8 µM (active). On to `CCOc1ccccc1NC(=O)Cn1ncc2ccc([N+](=O)[O-])cc21`, for which the Potency result was “inactive”.

Take `CCCN1CCN(c2ncnc3sc(C(=O)Nc4ccc(C(C)C)cc4)c(C)c23)CC1`: the Potency was 31.6 µM (active). `O=C(COC(=O)Cc1c[nH]c2ccccc12)Nc1cc(S(=O)(=O)N2CCOCC2)ccc1Cl`: the Potency entry was “inactive”. Turning to `COc1cccc(NC(=O)CSc2nc3ccc(NC(=O)c4ccco4)cc3s2)c1`, the Potency is 35.5 µM (active). `Nc1nc(N)c2nc(-c3ccccc3)c(N)nc2n1`: the Potency entry was “inactive”. In the case of `CC(=O)Nc1ccc(N2C(=O)c3cccc4c(O)ccc(c34)C2=O)cc1` it was “inactive”; in that of `CCCN1C2CCCC1CC(N=C(S)Nc1cccc(C)c1)C2` (stereo unspecified), “inactive”.

`CCOCCCn1c(=N)c(C(=O)NCc2cccnc2)cc2c(=O)n3ccccc3nc21`: the Potency entry is “inactive”. For the compound `Oc1nc2ccccc2nc1-c1nnnn1Cc1ccccc1`, the Potency entry was “inactive”. `O=C(CN1C(=O)NC2(CCCC2)C1=O)NNC(=O)c1ccccc1F`: the Potency entry is “inactive”. On to `COc1cc(/C=C2/CCC/C(=C\c3cc(O)c(OC)c(Cl)c3)C2=O)cc(Cl)c1O`, for which the Potency is 39.8 µM (active). On to `CN1CCN(C(=O)c2cc3nc(-c4ccco4)cc(C(F)(F)F)n3n2)CC1`, for which the Potency entry is “inactive”. Under `C/C(=N\Nc1nc2ccccc2[nH]1)c1ccc(Cl)s1` stands “inactive”. For `O=C1OCCN1C(=O)[C@H]1[C@H](c2ccccc2)C(c2ccccc2)=NN1c1ccccc1`, the Potency entry was “inactive”. Take `O=[N+]([O-])c1c(NCCCO)cc(SCc2ccco2)c2nonc12`: the Potency is 31.6 µM (active).

Take `CCc1cc(=O)oc2cc(OC(=O)CN3C(=O)NC4(CCCC4)C3=O)ccc12`: the Potency entry is “inactive”. For the compound `CCc1ccccc1-n1c(N)c(C(=O)OC)c2nc3ccccc3nc21`, the Potency entry is “inactive”. As for `COc1cccc(/C=N/NC(=O)c2c(C)nc3ccc(Cl)cn23)c1OC`, the Potency entry was “inactive”.

Turning to `CN(CCCC(=O)N1CCN(c2ncccn2)CC1)S(=O)(=O)c1ccc(F)cc1`, the Potency result was “inactive”.

In the case of `COC(=O)c1sc2nc3c(cc2c1N)CCCC3`, the Potency result was “inactive”. On to `COc1ccccc1NC(=O)C(C)Sc1nccn1C` (stereo unspecified), for which the Potency result is “inactive”.

Turning to `O=c1cc(CN2CCN(S(=O)(=O)c3ccc4c(c3)OCCO4)CC2)c2ccc(O)cc2o1`, the Potency result was “inactive”. In the case of `Clc1cccc(N/N=C/c2ccc(N3CCOCC3)s2)c1`, the Potency was 39.8 µM (active).

Regarding `Cc1ccc(N(C)C(CNS(=O)(=O)c2ccccc2)c2ccccc2)cc1` (stereo unspecified), the Potency is 25.1 µM (active).

With `O=C(NC(=S)Nc1ccc(N2CCCC2)cc1)c1ccc(F)cc1`, the Potency result was “inactive”. Regarding `O=C(c1ccco1)[C@@H]1[C@@H]2C(=O)N(c3ccc(F)cc3)C(=O)[C@@H]2[C@H]2C=Cc3ccccc3N21`, the Potency result was “inactive”. Consider `Cc1cccc(C)c1NC(=O)NC1(C(=O)N2CCCCC2)CCCCC1`, for which the Potency entry is “inactive”. As to `CCn1c(SCC(=O)Nc2cc(C)on2)nc2sc3c(c2c1=O)CCCC3`, the Potency was 10 µM (active). For the compound `CC(=O)Nc1ccc(OS(=O)(=O)c2cc(Cl)ccc2C)cc1`, the Potency result is “inactive”. Under `CC1(C)Cc2c(cnn2-c2ccccc2)C(NC(=O)CCN2CCCC2=O)C1` (stereo unspecified) stands “inactive”; under `CN(C)c1ccc(/C=C/c2ccc3ccccc3n2)cc1`, “inactive”; under `CN1CCc2ccc(NC(=O)c3ccc(C(F)(F)F)cc3)cc2C1`, “inactive”. For `CCCNC(=O)c1ccc(SCC(=O)N(CC)CC)c([N+](=O)[O-])c1`, the Potency entry is “inactive”. For `COc1ccc(NC(=O)CSCC(=O)NCCc2ccccn2)cc1`, the Potency result is “inactive”. In the case of `CCOC(=O)C1CCN(S(=O)(=O)c2ccc3c4c(cccc24)C(=O)N3CC)CC1` it was “inactive”; in that of `COC(=O)c1cc(=O)n(CCc2ccccc2F)/c(=N/c2ccc(F)c(Cl)c2)s1`, 33.6 µM (active); in that of `COC(=O)C1=C(C)N(Cc2ccccc2)C(NCCc2c[nH]c3ccccc23)=N[C@H]1c1cccc(C(F)(F)F)c1`, 25.1 µM (active). For the compound `O=C(c1ccccc1)c1ccc(OCC(O)CNCc2ccc(F)cc2)cc1` (stereo unspecified), the Potency result is “inactive”. `O=c1c2ccccc2nc(/C=C/c2ccc([N+](=O)[O-])o2)n1CCCO`: the Potency was 15.8 µM (active). Under `COc1ccc(N2C3=C(C(=O)CC(C)(C)C3)C(c3cnn(C)c3)C3=C2CC(C)(C)CC3=O)cc1` stands “inactive”; under `CCOc1ccc(NC(=O)COc2ccc(C(=O)NCCc3ccccc3)cc2)cc1`, “inactive”; under `O=[N+]([O-])c1ccccc1S(=O)(=O)N1CCN(Cc2ccccc2)CC1`, “inactive”. Regarding `COCCNC(=O)/C(=C/c1ccccc1Cl)c1ccccc1`, the Potency result was “inactive”. For the compound `COc1ccc(C)cc1N(C(=O)c1ccccc1F)c1nc2ccccc2s1`, the Potency entry is “inactive”. Under `CN(C)/C=N/C(=S)Nc1ccc(Cl)cc1` stands “inactive”; under `CN1/C(=C\C(=O)c2cccc(S(=O)(=O)N3CCCCC3)c2)C(C)(C)c2ccccc21`, “inactive”; under `COc1ccc(CC(=O)Nc2ccc(S(=O)(=O)N3CCN(C)CC3)cc2)cc1`, “inactive”.

As to `COc1ccc(-c2c(C)c3ccc(O)c(CN4CCCC(C)C4)c3oc2=O)cc1OC` (stereo unspecified), the Potency result was “inactive”.

With `Cn1ncc2c(ON=C(N)c3ccc(C(C)(C)C)cc3)ncnc21`, the Potency is 39.8 µM (active). Under `CCOC(=O)C1=NN(C(=O)c2ccc(OC)cc2)C(O)(c2ccc(Cl)cc2)C1` (stereo unspecified) stands “inactive”; under `Cc1ccc(Cc2c(-c3ccco3)nc3ccc(Cl)cn23)cc1`, 25.1 µM (active); under `CC(O)CNC12CC3CC(CC(C3)C1)C2` (stereo unspecified), “inactive”.

As to `N#Cc1c(-c2ccccc2Cl)c2c([nH]c1=O)-c1ccccc1OC2`, the Potency result is “inactive”.

Regarding `Cc1ccc([C@H]2C[C@H](O)[C@@H](n3cc(C4CC4)nn3)CN2Cc2cccs2)cc1`, the Potency was 35.5 µM (active). Take `C[C@H](c1ccccc1)N1C[C@@H](COCc2ccccc2)Oc2cc(N3CC[C@H](N(C)C)C3)ccc2S1(=O)=O`: the Potency is 39.8 µM (active).

Regarding `O=C(c1ccccc1)c1cccc(C(=O)c2ccccc2)c1`, the Potency result was “inactive”. For `O=C(/C(=C\c1ccccc1)c1nc2ccccc2[nH]1)c1ccc(Cl)cc1`, the Potency was 15.8 µM (active). Under `Clc1ccc(C2=Nn3c(nnc3-c3cc(-c4ccccc4)[nH]n3)SC2)cc1` stands 35.5 µM (active).

For `C=CC[C@@H](Cc1ccc(F)cc1)C(=O)OC[C@H]1CCCN1C(=O)[C@@H](CC=C)CC(=O)N(CCO)Cc1ccccc1`, the Potency is 39.8 µM (active).

With `O=C(CO)N/N=C/c1c2ccccc2cc2ccccc12`, the Potency result is “inactive”. On to `CCN(CC)C(=O)c1sc2nc(-c3cccs3)cc(-c3ccc(Cl)cc3)c2c1N`, for which the Potency result was “inactive”. As to `COc1cc2c3nnc(-c4ccc(F)cc4)c-3cn(Cc3cccc(F)c3)c2cc1OC`, the Potency entry is “inactive”. In the case of `CCn1nc(NC(=O)c2ccco2)c2cc3ccccc3nc21`, the Potency result is “inactive”.

Values taken from ChEMBL document CHEMBL1201862, “PubChem BioAssay data set” (2004).
